Data on 14 compounds can be found in PubChem BioAssay (NCATS).

Records with an inconclusive call do not appear. Values without a mark were called inactive. Calls come from the whole dose curve; as a rule, active = well fitted inhibition curve with a large enough effect; inconclusive = small, poorly fitted or top-dose-only effect; inactive = no such curve, though single readings can be large or run the other way. Square brackets hold non-standard residues; d marks the D form. Peptide text beside a SMILES is read from it. pGlu = O=C1CC[C@@H](C(=O)O)N1; Thz = O=C(O)[C@@H]1CSCN1

The target in this assay is Retinaldehyde dehydrogenase 3 (Homo sapiens) (UniProt P47895). Briefly: qHTS for Inhibitors of the Aldehyde Dehydrogenase Family (ALDH1A3) Primary screen (AID 2061315).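 Note: plate controls were DMSO vehicle for no effect and reference inhibitor for full effect.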 To be noted: ALDH inhibition qHTS; series mostly up to 56 µM; activity change, negative = inhibition: at the top concentration.
`CN(C)C(=O)NC1(c2ccccc2)CCN(CCC[C@]2(c3ccc(Cl)c(Cl)c3)CCCN(C(=O)c3ccccc3)C2)CC1`: the “activity change, negative = inhibition” value is 2.84%.

In the case of `CCCCNc1nc(N)c2[nH]c(=O)n(Cc3ccc(OCCN(C)C)nc3)c2n1`, the “activity change, negative = inhibition” value is -19.4%.

`O=C(N[C@@H]1CC[C@@H](c2cccc(F)c2F)CN(CC(F)(F)F)C1=O)N1CCC(n2c(=O)[nH]c3ncccc32)CC1`: the “activity change, negative = inhibition” value was 4.41%.

For `CC(C)[C@@H]1C(=O)N(S(C)(=O)=O)[C@@H]2CCN(C(=O)/C=C/CN3CCCCC3)[C@H]21`, the “activity change, negative = inhibition” value is -1.85%.

`Clc1cccc(-c2nnnn2Cc2cccnc2)c1Cl`: the “activity change, negative = inhibition” value was 22.3%.

For the compound `CC(C)(C)c1cc(Br)cc([C@H](CC(=O)O)NC(=O)CNC(=O)c2cc(O)cc(NC3=NCC(O)CN3)c2)c1` (some centres undefined), the “activity change, negative = inhibition” value was -2.16%.

As to `O=C(NCc1ccccn1)Nc1nnc(-c2ccco2)o1`, the “activity change, negative = inhibition” value is 3.64%.

Consider `CNc1cc2[nH]c(=O)n(-c3ccc(NC(=O)NS(=O)(=O)c4ccc(Cl)s4)cc3)c(=O)c2cc1F`, for which the “activity change, negative = inhibition” value is -0.76%.

`CN1CC2CN(c3ccc4oc5ccccc5c(=O)c4c3)CC2C1` (centres undefined): the “activity change, negative = inhibition” value is -8.06% [at 28 µM].

For the compound `CCCCOC(=O)NC(=O)C1c2ccccc2Oc2ccccc21`, the “activity change, negative = inhibition” value is -0.941%.

As for `O=C1CC[C@@H](C(=O)N2CSC[C@H]2C(=O)O)N1` ([pGlu]-[Thz]-OH), the “activity change, negative = inhibition” value was -4.52%.

For the compound `O=C(O)C1CN(Cc2ccc(-c3nc4cc(Cc5ccccc5F)ccc4s3)c(F)c2)C1`, the activity change, negative = inhibition is -4.23% [at 11.2 µM].

`Cc1cc(C)nc(SCC(=O)Nc2ncc(Cc3cccc4ccccc34)s2)n1`: the “activity change, negative = inhibition” value is 0.466%.

For the compound `Cc1cc(C)nc(NS(=O)(=O)c2ccc(NC(=S)NC(=O)COc3ccc(Br)cc3Cl)cc2)n1`, the “activity change, negative = inhibition” value was 17.2%.
